# Data as given in PubChem BioAssay.
# Where “and” joins values, the source holds several entries; their conditions need not be identical. Equal values may be shown once. Calls of active or inactive are those of the source.
# Legend:
# [1] = small molecules captured by biotinylated probe aFSTL3 – biochemical, small-molecule microarray, fluorescence 635/667, stem cell growth factor project, primary screen (AID 1064); conditions: higher = more signal;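 also: measures binding of the biotinylated anti-FSTL3 antibody to printed compounds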
# [2] = binders from COS7 lysate, DM2A8 probe, primary screen, torsin A project, cell lysate, small-molecule microarray, fluorescence 635/667 (AID 1065); conditions: higher = more signal, COS7 lysate expressing mutant human TOR1A
# [3] = small molecules captured by biotinylated probe aFGF2 – biochemical, small-molecule microarray, fluorescence 635/667, stem cell growth factor project, primary screen (AID 1067); conditions: higher = more signal;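 also: measures binding of biotinylated aFGF2 protein to printed compounds on slides; z-score merges feature fluorescence and signal-to-noise across triplicate slides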
# [4] = small molecules captured by biotinylated probe aFGF10 – biochemical, small-molecule microarray, fluorescence 635/667, stem cell growth factor project, primary screen (AID 1071); conditions: higher = more signal;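 also: score merges 667 nm spot intensity and signal to noise from triplicate slides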
# [5] = biological target: Neurogenic locus notch homolog protein 2 (Homo sapiens) (UniProt Q04721); test: small molecules binding Notch2 protein – biochemical, small-molecule microarray, 635 nm fluorescence, stem cell growth factors, primary screen (AID 1073); conditions: higher = more signal
# [6] = biological target: Pro-neuregulin-1, membrane-bound isoform (Homo sapiens) (UniProt Q02297); test: small molecules binding neuregulin-1 protein – biochemical, small-molecule microarray, fluorescence 635/667, psychiatric disease protein project, primary screen (AID 1075); conditions: NRG1 binding, 635 nm fluorescence, higher = more signal;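 also: score combines 667 nm spot fluorescence with signal to noise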
# Sequence of Pro-neuregulin-1, membrane-bound isoform (Homo sapiens) (Q02297 whole entry, looked up, the tested form may be a part, canonical isoform): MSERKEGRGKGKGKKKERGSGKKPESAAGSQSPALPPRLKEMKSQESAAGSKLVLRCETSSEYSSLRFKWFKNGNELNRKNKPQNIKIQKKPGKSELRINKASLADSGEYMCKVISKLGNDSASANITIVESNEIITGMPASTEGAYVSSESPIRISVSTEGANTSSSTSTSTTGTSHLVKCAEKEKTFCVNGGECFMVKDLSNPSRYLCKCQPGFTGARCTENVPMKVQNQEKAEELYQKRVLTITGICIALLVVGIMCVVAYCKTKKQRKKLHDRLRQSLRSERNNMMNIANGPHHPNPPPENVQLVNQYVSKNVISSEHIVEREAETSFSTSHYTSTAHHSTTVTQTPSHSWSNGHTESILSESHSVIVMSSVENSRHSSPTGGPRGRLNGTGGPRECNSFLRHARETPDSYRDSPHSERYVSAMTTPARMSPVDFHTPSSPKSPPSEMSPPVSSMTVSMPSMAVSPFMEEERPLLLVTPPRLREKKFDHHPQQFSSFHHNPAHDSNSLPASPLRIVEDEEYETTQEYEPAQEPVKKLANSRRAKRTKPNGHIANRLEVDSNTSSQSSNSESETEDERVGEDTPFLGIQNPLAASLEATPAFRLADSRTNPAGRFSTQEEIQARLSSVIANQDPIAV
# [7] = tested on: Neuregulin-1 EGF-like domain; test: small molecules binding NRG1 EGF domain – biochemical, small-molecule microarray, 635 nm fluorescence, primary screen (AID 1081); conditions: higher = more signal;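 also: binding of the protein to compounds printed on small-molecule microarray slides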
# [8] = FRG1 expression reporter modulators in myotubes – cell-based, C2C12 myotubes, firefly/Renilla luciferase, luminescence, FRG1 inhibition for FSHD, primary screen (AID 1084); conditions: FRG1 promoter luciferase, higher = more signal, called active from +8 up or from −8 down
# [9] = small molecules captured by biotinylated probe aFST – biochemical, small-molecule microarray, fluorescence 635/667, stem cell growth factor project, primary screen (AID 1086); conditions: higher = more signal;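 also: score merges 667 nm fluorescence with signal-to-noise of each printed compound spot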
# [10] = binders of probe aHhip on microarray, primary screen, stem cell growth factor project, biochemical, small-molecule microarray, fluorescence 635/667 (AID 1087); conditions: higher = more signal;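 also: score merges spot fluorescence at 667nm with spot signal to noise ratio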
# [11] = tested on: PRMT1 (protein arginine N-methyltransferase 1); test: small molecules binding arginine methyltransferase PRMT1 – biochemical, small-molecule microarray, 635 nm fluorescence, primary screen (AID 1088); conditions: higher = more signal;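 also: binding of Prmt1 protein to compounds spotted on small-molecule microarray slides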
# [12] = growth effects on S. cerevisiae YJM789 – YJM789 clinical isolate, OD600, 24 h, basal, primary screen (AID 1089); conditions: higher = more signal, called active from +8 up or from −8 down;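 also: growth of clinical yeast isolate S. cerevisiae YJM 789 seeded 1000 cells per well; test concentration not given here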
# [13] = S. pombe growth modifiers, basal conditions – strain 972, OD600, 24 h, no modulator, primary screen (AID 1090);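 also: basal condition with compound alone and no growth modifier present; test concentration not given here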; conditions: S. pombe 972 growth, higher = more signal, called active from +8 up or from −8 down
# [14] = budding yeast growth modifiers under rapamycin – strain BY4716, OD600, 96 h, primary screen (AID 1091); also: test concentration not given here; conditions: S. cerevisiae BY4716 + rapamycin, higher = more signal, called active from +8 up or from −8 down
# [15] = biological target: Torsin-1A-interacting protein 2 (Homo sapiens) (UniProt Q8NFQ8); test: small molecules binding lysate-expressed LULL1 – cell lysate, human LULL1 lysate, 635/667 nm fluorescence, primary screen (AID 1092); conditions: small-molecule microarray, hLULL1 lysate binding, 635 nm fluorescence; higher = more signal;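 also: probe is lysate of COS7 cells overexpressing human LULL1; score merges per-feature 667 nm fluorescence with signal-to-noise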
# Sequence of Torsin-1A-interacting protein 2 (Homo sapiens) (Q8NFQ8 whole entry, looked up): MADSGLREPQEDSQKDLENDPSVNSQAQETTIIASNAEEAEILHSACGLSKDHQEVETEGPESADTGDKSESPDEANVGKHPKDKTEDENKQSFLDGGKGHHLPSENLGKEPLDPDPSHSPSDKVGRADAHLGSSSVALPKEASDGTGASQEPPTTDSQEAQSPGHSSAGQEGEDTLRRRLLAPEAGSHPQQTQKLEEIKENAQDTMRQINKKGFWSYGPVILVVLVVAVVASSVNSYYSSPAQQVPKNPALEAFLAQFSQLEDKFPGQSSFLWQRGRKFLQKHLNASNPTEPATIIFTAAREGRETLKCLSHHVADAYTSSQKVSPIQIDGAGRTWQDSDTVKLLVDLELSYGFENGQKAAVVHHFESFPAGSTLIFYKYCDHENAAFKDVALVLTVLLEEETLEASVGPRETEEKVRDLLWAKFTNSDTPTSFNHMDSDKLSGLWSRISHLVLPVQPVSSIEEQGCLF
# [16] = optical density change of DRC41 E. coli – strain DRC41, OD650, 24 h, E. coli filamentation project, primary screen (AID 1093);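 also: MC1000 strain lacking acrAB efflux and sulA so SOS filamentation is blocked; test concentration not given here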; conditions: E. coli DRC41 growth, higher = more signal, called active from +8 up or from −8 down
# [17] = probe aLefty2 binding to arrayed compounds – biochemical, biotinylated probe, 635/667 nm fluorescence, primary screen (AID 1094); conditions: small-molecule microarray, higher = more signal;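 also: score merges spot fluorescence near 667 nm with spot signal-to-noise ratio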
# [18] = tested on: Noggin (protein binding on small-molecule microarray); test: small molecules binding Noggin protein – biochemical, 635/667 nm fluorescence, primary screen (AID 1095); conditions: 635 nm fluorescence, higher = more signal;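 also: score merges 667 nm feature fluorescence with signal to noise over triplicate slides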
# [19] = biological target: Neurogenic locus notch homolog protein 3 (Homo sapiens) (UniProt Q9UM47); test: small molecules binding NOTCH3 protein – biochemical, 635/667 nm fluorescence, primary screen (AID 1096); conditions: small-molecule microarray, 635 nm fluorescence, higher = more signal
# Sequence of Neurogenic locus notch homolog protein 3 (Homo sapiens) (Q9UM47 whole entry, looked up): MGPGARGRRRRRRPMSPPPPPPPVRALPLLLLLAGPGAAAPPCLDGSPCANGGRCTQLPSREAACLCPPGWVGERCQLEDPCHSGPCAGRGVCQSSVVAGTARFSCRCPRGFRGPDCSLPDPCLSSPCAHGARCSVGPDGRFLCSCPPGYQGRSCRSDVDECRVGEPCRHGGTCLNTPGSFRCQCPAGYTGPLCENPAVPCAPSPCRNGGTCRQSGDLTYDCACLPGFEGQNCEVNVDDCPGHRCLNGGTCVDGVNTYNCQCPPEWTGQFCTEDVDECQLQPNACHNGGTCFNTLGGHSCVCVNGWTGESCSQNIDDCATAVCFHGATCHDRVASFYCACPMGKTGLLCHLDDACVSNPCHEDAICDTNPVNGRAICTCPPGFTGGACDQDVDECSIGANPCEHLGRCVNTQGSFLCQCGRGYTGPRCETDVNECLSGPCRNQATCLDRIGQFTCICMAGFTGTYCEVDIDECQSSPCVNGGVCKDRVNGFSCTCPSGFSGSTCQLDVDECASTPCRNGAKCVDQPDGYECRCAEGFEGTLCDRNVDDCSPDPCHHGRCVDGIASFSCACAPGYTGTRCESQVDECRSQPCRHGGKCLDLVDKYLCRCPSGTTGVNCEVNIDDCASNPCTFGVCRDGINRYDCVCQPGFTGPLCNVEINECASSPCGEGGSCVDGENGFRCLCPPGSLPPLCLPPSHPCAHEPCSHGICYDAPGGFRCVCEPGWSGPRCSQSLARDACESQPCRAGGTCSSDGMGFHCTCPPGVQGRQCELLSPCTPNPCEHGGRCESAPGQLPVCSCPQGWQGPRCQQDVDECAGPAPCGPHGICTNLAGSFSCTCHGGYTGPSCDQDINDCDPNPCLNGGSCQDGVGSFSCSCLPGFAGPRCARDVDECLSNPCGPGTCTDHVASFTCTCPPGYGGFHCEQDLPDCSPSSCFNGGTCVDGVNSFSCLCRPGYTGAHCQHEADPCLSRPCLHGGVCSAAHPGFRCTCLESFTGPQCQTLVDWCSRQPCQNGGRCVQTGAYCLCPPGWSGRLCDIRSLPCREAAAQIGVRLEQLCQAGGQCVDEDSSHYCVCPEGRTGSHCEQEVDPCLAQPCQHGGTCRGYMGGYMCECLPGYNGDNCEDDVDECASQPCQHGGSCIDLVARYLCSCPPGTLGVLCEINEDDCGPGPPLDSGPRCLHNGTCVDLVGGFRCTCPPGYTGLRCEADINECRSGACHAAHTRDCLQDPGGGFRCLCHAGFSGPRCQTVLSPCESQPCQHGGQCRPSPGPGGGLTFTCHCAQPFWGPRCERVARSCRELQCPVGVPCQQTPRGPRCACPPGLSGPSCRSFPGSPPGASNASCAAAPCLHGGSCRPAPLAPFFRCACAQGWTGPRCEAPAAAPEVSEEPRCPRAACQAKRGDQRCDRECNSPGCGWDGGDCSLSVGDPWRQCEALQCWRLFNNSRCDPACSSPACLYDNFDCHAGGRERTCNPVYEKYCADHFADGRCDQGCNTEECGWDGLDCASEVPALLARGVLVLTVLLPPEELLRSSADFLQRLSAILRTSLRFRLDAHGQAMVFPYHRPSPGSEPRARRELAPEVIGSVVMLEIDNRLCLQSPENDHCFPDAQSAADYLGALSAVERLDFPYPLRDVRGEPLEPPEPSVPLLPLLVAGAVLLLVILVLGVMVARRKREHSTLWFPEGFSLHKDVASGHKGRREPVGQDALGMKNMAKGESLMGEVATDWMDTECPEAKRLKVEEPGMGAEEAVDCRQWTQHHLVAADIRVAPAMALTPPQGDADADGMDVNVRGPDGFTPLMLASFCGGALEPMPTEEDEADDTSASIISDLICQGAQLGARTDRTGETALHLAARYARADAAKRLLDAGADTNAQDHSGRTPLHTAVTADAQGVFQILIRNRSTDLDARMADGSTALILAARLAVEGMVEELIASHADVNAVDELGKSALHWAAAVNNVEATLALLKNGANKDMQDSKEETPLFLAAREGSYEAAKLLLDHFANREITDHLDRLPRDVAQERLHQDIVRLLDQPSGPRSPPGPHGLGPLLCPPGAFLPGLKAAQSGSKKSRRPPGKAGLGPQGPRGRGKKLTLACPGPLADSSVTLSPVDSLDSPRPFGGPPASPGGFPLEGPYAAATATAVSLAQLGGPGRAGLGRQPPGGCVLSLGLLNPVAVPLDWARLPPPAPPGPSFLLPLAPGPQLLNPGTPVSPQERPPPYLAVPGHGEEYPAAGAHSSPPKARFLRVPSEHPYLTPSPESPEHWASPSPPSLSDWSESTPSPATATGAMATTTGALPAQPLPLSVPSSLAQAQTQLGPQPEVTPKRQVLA
# [20] = probe aEGFR binding to arrayed compounds – biochemical, biotinylated probe, 635/667 nm fluorescence, primary screen (AID 1097); conditions: small-molecule microarray, higher = more signal;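 also: probe is a biotinylated anti-EGFR antibody binding compounds printed on slides; score combines fluorescence near 667 nm and signal to noise of each spot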
Structure (SMILES),composite z-score [1],composite z-score [2],composite z-score [3],composite z-score [4],composite z-score [5],composite z-score [6],composite z-score [7],z-score [8],composite z-score [9],composite z-score [10],composite z-score [11],z-score [12],z-score [13],z-score [14],composite z-score [15],z-score [16],composite z-score [17],composite z-score [18],composite z-score [19],composite z-score [20]
O=C1C[C@]2(c3ccc([N+](=O)[O-])cc3)C(=O)N(Cc3ccccc3)c3cc(CO)ccc3[C@H]2N1C1CCCCC1,-0.391 and -0.0715,0.0304 and -0.0759,-0.145 and 0.103,-0.416 and 0.208,0.168 and 0.853,-0.183 and 0.819,1.25 and 1.12,-0.0521 (inactive) and 0.981 (inactive),-0.0791 and -0.129,-0.185 and 1.38,1.33 and 0.39,-0.754 (inactive) and -0.363 (inactive),0.31 (inactive) and -0.838 (inactive),-1.02 (inactive) and 3.78 (inactive),2.21 and 1.14,0.245 (inactive) and 0.545 (inactive),-0.21 and 0.668,0.469 and 0.225,0.219 and 0.161,-0.0828 and 0.805
C=CCN(CCCC)C(=O)C(c1cccs1)N(C(=O)/C=C\C(=O)O)c1ccc(CCO)cc1 (stereo not given),0.655 and 1.21,0.005 and 0.531,-0.0493 and -0.166,0.115 and -1.62,-1.83 and -2.34,0.863 and -0.409,0.867 and -0.0384,1.61 (inactive) and 1.37 (inactive),-0.498 and -1.07,-0.137 and -0.296,-1.13 and -0.631,-0.924 (inactive) and 0.0434 (inactive),-0.13 (inactive) and -0.354 (inactive),0.161 (inactive) and 0.541 (inactive),0.413 and 0.484,0.0144 (inactive) and -0.312 (inactive),0.0113 and -0.145,-2.58 and -3.71,-1.26 and -0.946,-0.315 and -0.346
CCN1C(=O)[C@H]2[C@H]3[C@H](O)[C@H](O)CC(=NOC)[C@@H]3CC[C@H]2C1=O,0.206,-0.604,-0.1,0.369,-0.422,-0.319,-0.817,-0.898 (inactive),-0.221,0.0024,-1.1,-0.285 (inactive),-1.9 (inactive),-0.495 (inactive),-0.27,0.525 (inactive),-0.0192,0.178,-0.065,-0.0581
C=CCN(C(=O)C1N(C(C)(C)CO)C(=O)C2C(C(=O)O)C3C=CC21O3)C(C)(C)C (stereo not given),0.974 and 1.67,-1.54 and -0.705,-0.232 and -0.112,-1.48 and 0.207,-2.19 and -1.87,-0.396 and 0.389,0.154 and 1.46,0.198 (inactive) and -0.0048 (inactive),-1.37 and -1.24,-0.427 and -0.0994,-0.805 and -0.846,0.69 (inactive) and 1.34 (inactive),0.53 (inactive) and 0.365 (inactive),0.961 (inactive) and 1.35 (inactive),-0.139 and 1.91,-0.0599 (inactive) and 0.474 (inactive),0.003 and 0.146,-2.82 and -3.2,-1.74 and -1.4,-0.347 and -0.228
